Records with an inconclusive call do not appear. Active and inactive are the calls of the source. The calls were made as follows: active = hit-call score of the fitted dose curve at least 0.9, where 1 is the maximum; inconclusive = response in the unintended direction; inactive = score below 0.9.
Columns and labels:
[1] = TOX21_p53_BLA_p2_viability: Viability Assessment in the Tox21 HCT-116 p53 Agonism Beta-lactamase Assay, Phase 2 (AID 2283591);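 also: compound exposure lasted 16 h at 37 °C; actives lower the ATP signal meaning cytotoxicity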
Outline: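 HCT-116 p53-bla cells (4000/well) rested 5 h at 37C, then received compounds in DMSO (217-fold dilution) for 16 h at 37C, 5% CO2. After the CCF4 read, CellTiter-Glo was added; ATP luminescence was read after 30 min at room temperature.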

[2] = target: Cellular tumor antigen p53 (Homo sapiens) (UniProt P04637); experiment: TOX21_p53_BLA_p2_ratio: Tox21 HCT-116 p53 Agonism Beta-lactamase Assay, Ratio, Phase 2 (AID 2283592)
Outline: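 HCT-116 cells with p53-responsive beta-lactamase reporter, 4000 cells/well, preincubated 5 h, then compound in DMSO (217-fold dilution) for 16 h at 37C. CCF4-AM substrate 2 h at room temperature; 460/530 nm emission ratio fitted upward versus DMSO.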

[3] = TOX21_p53_BLA_p3_viability: Viability Assessment in the Tox21 HCT-116 p53 Agonism Beta-lactamase Assay, Phase 3 (AID 2283593);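 also: cells exposed to compound for 16 h before reading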
Outline: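 HCT-116 cells (4000/well) rested 5 h at 37C, then got DMSO compounds by pin tool (217-fold dilution) for 16 h at 37C, 5% CO2. After the bla read, CellTiter-Glo was added and luminescence read at 30 min, room temperature.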

[4] = target: Cellular tumor antigen p53 (Homo sapiens) (UniProt P04637); experiment: TOX21_p53_BLA_p3_ratio: Tox21 HCT-116 p53 Agonism Beta-lactamase Assay, Ratio, Phase 3 (AID 2283596)
Outline: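 HCT116 p53-bla cells (4000/well) given compound in DMSO (217-fold dilution) after 5 h, incubated 16 h at 37C. CCF4-AM substrate 2 h at room temperature; 460/530 nm emission ratio, gain fitted against DMSO.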

[5] = TOX21_p53_BLA_p4_viability: Viability Assessment in the Tox21 HCT-116 p53 Agonism Beta-lactamase Assay, Phase 4 (AID 2283597);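 also: hits lower the luminescence signal meaning cytotoxicity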
Outline: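 HCT-116 p53-bla cells, 4000/well, dosed after 5 h attachment and incubated 16 h at 37 °C, 5% CO2. Viability from CellTiter-Glo ATP luminescence after 30 min at room temperature, taken after the beta-lactamase read; loss of signal indicates cytotoxicity.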

[6] = target: Cellular tumor antigen p53 (Homo sapiens) (UniProt P04637); experiment: TOX21_p53_BLA_p5_ratio: Tox21 HCT-116 p53 Agonism Beta-lactamase Assay, Ratio, Phase 5 (AID 2283599)
Outline: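 HCT-116 cells carrying a p53-inducible beta-lactamase reporter were seeded at 4000 cells/well and dosed after 5 h with compound in DMSO (217-fold dilution). After 16 h at 37C, CCF4-AM substrate was added for 2 h, and the 460/530 nm emission ratio was scored as gain-of-signal versus DMSO.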

[7] = TOX21_p53_BLA_p5_viability: Viability Assessment in the Tox21 HCT-116 p53 Agonism Beta-lactamase Assay, Phase 5 (AID 2283600)
Outline: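 HCT-116 p53 beta-lactamase reporter cells, 4000/well, were exposed to compound (pin transfer, 217-fold dilution) for 16 hours at 37C. Cellular ATP was read by CellTiter-Glo luminescence after 30 min at room temperature.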

[8] = target: Cellular tumor antigen p53 (Homo sapiens) (UniProt P04637); experiment: TOX21_p53_BLA_p4_ratio: Tox21 HCT-116 p53 Agonism Beta-lactamase Assay, Ratio, Phase 4 (AID 2283601)
Outline: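 HCT116 cells carrying an inducible beta-lactamase reporter were plated at 4000 cells/well, rested 5 h, then exposed to compounds in DMSO (217-fold dilution) for 16 h at 37C. CCF4-AM substrate was loaded 2 h at room temperature; 460/530 nm emission ratio scored gain-of-signal versus DMSO.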

Sequence of Cellular tumor antigen p53 (Homo sapiens) (P04637 whole entry, looked up): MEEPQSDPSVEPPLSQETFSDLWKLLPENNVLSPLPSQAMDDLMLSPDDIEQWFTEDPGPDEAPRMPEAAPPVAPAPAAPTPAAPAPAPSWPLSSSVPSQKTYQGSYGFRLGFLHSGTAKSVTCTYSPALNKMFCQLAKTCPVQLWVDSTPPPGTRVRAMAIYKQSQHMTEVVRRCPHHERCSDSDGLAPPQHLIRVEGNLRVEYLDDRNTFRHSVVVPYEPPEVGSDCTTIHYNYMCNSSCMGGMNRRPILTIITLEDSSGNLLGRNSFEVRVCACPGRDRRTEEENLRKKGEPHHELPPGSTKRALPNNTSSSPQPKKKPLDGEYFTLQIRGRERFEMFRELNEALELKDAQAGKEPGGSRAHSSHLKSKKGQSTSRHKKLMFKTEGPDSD

SMILES	outcome [1]	outcome [2]	outcome [3]	outcome [4]	outcome [5]	outcome [6]	outcome [7]	outcome [8]	AC50 [1]	AC50 [2]	AC50 [3]	AC50 [4]	AC50 [5]	AC50 [6]	AC50 [7]	AC50 [8]
CC(C)COCC(CN(Cc1ccccc1)c1ccccc1)N1CCCC1 (centres undefined)	inactive	inactive	inactive	inactive	inactive	inactive	inactive	inactive								
CCCCCCCCCCn1cc[n+](CCCCCCCCCC)c1C									44.2 µM (active)	18.7 µM (active)	46.1 µM (active)	20.1 µM (active)	57.5 µM (active)	74.1 µM (active)	75.2 µM (active)	73.6 µM (active)
O=C(c1cc2ccccc2o1)N1CCN(Cc2ccccc2)CC1	inactive	inactive	inactive	inactive	inactive	inactive	inactive	inactive								
O=C1c2c(O)cccc2[C@H]([C@@H]2O[C@H](CO)[C@@H](O)[C@H](O)[C@H]2O)c2cc(CO)cc(O)c21	inactive	inactive	inactive	inactive	inactive	inactive	inactive	inactive								
CCc1cccc(CC)c1NC(=O)CN(CC(=O)O)CC(=O)O	inactive	inactive	inactive	inactive	inactive	inactive	inactive	inactive								
CN(C/C=C/c1ccccc1)Cc1cccc2ccccc12	inactive	inactive	inactive	inactive	inactive	inactive	inactive	inactive								
CCCN(CCc1cccs1)[C@H]1CCc2c(O)cccc2C1	inactive	inactive	inactive	inactive	inactive	inactive	inactive	inactive								
CN1[C@@H](CC(=O)c2ccccc2)CCC[C@H]1C[C@H](O)c1ccccc1	inactive	inactive	inactive	inactive	inactive	inactive	inactive	inactive								
CC[C@H]1OC(=O)C[C@@H](O)[C@H](C)[C@@H](O[C@@H]2O[C@H](C)[C@@H](O[C@H]3C[C@@](C)(O)[C@@H](O)[C@H](C)O3)[C@H](N(C)C)[C@H]2O)[C@@H](CC=O)C[C@@H](C)C(=O)/C=C/C(C)=C/[C@@H]1CO[C@@H]1O[C@H](C)[C@@H](O)[C@@H](OC)[C@H]1OC	inactive	inactive	inactive	inactive	inactive	inactive	inactive	inactive								
CCCC(c1cc(C(C)(C)C)c(O)cc1C)c1cc(C(C)(C)C)c(O)cc1C									15 µM (active)	32.8 µM (active)	19.5 µM (active)	30.6 µM (active)	9.81 µM (active)	32.2 µM (active)	17.2 µM (active)	19.7 µM (active)
CCCCCCCCC1CO1 (centres undefined)	inactive	inactive	inactive	inactive	inactive	inactive	inactive	inactive								
CCC(=O)O[C@]1(C(=O)CCl)[C@@H](C)C[C@H]2[C@@H]3C[C@H](F)C4=CC(=O)C=C[C@]4(C)[C@@]3(F)[C@@H](O)C[C@@]21C	inactive	inactive	inactive	inactive	inactive	inactive	inactive	inactive								
SC1CCCCC1	inactive	inactive	inactive	inactive	inactive	inactive	inactive	inactive								
CC1CCCO1 (centres undefined)	inactive	inactive	inactive	inactive	inactive		inactive	inactive						85.2 µM (active)		
Nc1ccc(C(=O)Oc2ccccc2)c(O)c1	inactive	inactive	inactive	inactive	inactive	inactive	inactive	inactive								
CC(C(=O)O)c1ccc(C2CCCCC2)c2ccccc12 (centres undefined)	inactive	inactive	inactive	inactive		inactive	inactive	inactive					31.1 µM (active)			
NCCCC[C@H](NC(=O)[C@@H]1CCCN1C(=O)[C@@H]1CSSC[C@H](N)C(=O)N[C@@H](Cc2ccc(O)cc2)C(=O)N[C@@H](Cc2ccccc2)C(=O)N[C@@H](CCC(N)=O)C(=O)N[C@@H](CC(N)=O)C(=O)N1)C(=O)NCC(N)=O	inactive	inactive	inactive	inactive	inactive	inactive	inactive	inactive								
CC1=C2[C@H](/C=C(\C)C(=O)O)CC[C@@H](C)[C@H]2CC1	inactive	inactive	inactive	inactive	inactive	inactive	inactive	inactive								

— PubChem BioAssay (EPA / NIEHS)
